Bioassay records deposited in PubChem BioAssay by National Center for Advancing Translational Sciences (NCATS).
Only some compounds are listed: those with a hit (about 4.7% of all), similar ones and a draw of the others.
S2 tox: Viability Counterscreen for Primary qHTS for Inhibitors of ATXN expression | S2 cells (HEK-293 line with an ATXN2-luciferase reporter) viability, CellTiter-Fluor protease fluorescence, 24 h | Potency, µM (highest dose often 56.7 µM), hits mostly cytotoxic | 0.49% of 400,000 active; further: potency means the concentration at half of the fitted maximal effect; nearly all actives have a fitted effect of over 40% in size
ATXN2 expr inh: Primary qHTS for Inhibitors of ATXN expression. HEK-293 ATXN2-luciferase reporter, luminescence, 24 h. Potency, µM (doses to about 57 µM), for inactives: at the highest dose activity change, negative = inhibition, most hits filed as inhibitors. 0.72% of 360,000 active. AID 1745845, 2022; further: potency means the concentration at half of the fitted maximal effect; on the % scale 0 is the no-effect control and ±100 the full control effect; nearly all actives have a fitted effect of over 55% in size
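qHTS (up to 57 uM final) was run with 24 h compound exposure of reporter cells at 37 °C. Each well was multiplexed: SteadyGlo luminescence measured ATXN2-luciferase expression after a fluorogenic Gly-Phe-AFC viability readout (25 uM final).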
D3 ag: qHTS of D3 Dopamine Receptor Agonist: qHTS. D(3) dopamine receptor (Homo sapiens), P35462. D3R DiscoveRx beta-arrestin cells, luminescence, 90 min. max activation, %. 0.58% of 410,000 active; in the data active means max activation above about 30%; further: 0% is about no effect
Target sequence (P35462 whole entry, looked up): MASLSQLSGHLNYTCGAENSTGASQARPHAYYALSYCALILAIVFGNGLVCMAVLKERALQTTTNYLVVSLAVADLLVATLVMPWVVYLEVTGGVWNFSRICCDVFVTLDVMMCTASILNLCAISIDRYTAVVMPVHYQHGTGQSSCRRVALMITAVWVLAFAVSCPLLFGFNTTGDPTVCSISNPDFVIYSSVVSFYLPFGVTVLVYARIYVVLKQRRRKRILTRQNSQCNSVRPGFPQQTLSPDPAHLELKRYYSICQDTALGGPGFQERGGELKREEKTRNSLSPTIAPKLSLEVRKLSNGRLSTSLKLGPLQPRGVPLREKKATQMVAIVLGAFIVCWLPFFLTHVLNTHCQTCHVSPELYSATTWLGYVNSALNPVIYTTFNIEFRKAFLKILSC
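Agonist-mode cell screen: cells plated at 1500/well and incubated overnight at 37 °C, then exposed to library compounds for 90 min at 37 °C. Detection reagent was added for 30–60 min at room temperature, and luminescence was read.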
HepG2 tox: qHTS for Inhibitors of TGF-b: Cytotox Counterscreen | HepG2 CAGA-GFP viability, ATP luminescence, 18 h | Potency, µM (series often up to 46.1 µM), for the others: at the top dose activity change, negative = cytotoxicity, hits mostly cytotoxic | 0.76% of 410,000 active | AID 588856, 2011; further: potency means the concentration at half of the fitted maximal effect
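CellTiter-Glo luminescence gave cytotoxicity after 18 hours at 37 degrees C. The cells were HepG2 CAGA-GFP in 1% FBS DMEM, stimulated with 500 pg/mL TGF-beta after compound addition. %Activity was normalised to no-cell wells (complete cell-killing) and DMSO (no toxicity), and curves were fitted and classified.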
D3 antag: qHTS of D3 Dopamine Receptor Antagonist: qHTS | D(3) dopamine receptor (Homo sapiens), P35462 | D3R cells, DiscoveRx beta-arrestin luminescence, antagonist mode; active compounds read low | max response, negative = inhibition, % | 2.5% of 360,000 active; in the data active means max response below about -50%; inconclusive means no clear call, values can overlap the other calls; further: on the % scale 0 is the no-effect control and ±100 the full control effect
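Cells plated overnight at 1500 cells/well, then exposed to library compounds with dopamine controls for 90 minutes at 37 degrees C. DiscoveRx reagent added for 30–60 minutes at room temperature; luminescence read, quantitative HTS format.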
TGFb inhibitor: qHTS for Inhibitors of TGF-b. HepG2 CAGA-GFP TGF-b/SMAD3 reporter, GFP fluorescence, 18 h; TGF-beta stimulated, 500 pg/mL final. Potency, µM (top dose mostly 46.1 µM), inactives show at the top dose activity, negative = inhibition, hits mostly inhibitors. 1.2% of 410,000 active. AID 588855, 2011; further: potency means the concentration at half of the fitted maximal effect; on the % scale 0 is the no-effect control and ±100 the full control effect; nearly all actives have a fitted effect of over 65% in size
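Cell-based qHTS in HEPG2 carrying a CAGA-GFP Smad reporter; compounds added before 500 pg/mL final TGF-beta, 18 h incubation at 37 degrees C, GFP fluorescence quantified per cell by imaging cytometry.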
* hit, by the source's call; ! = not active in a repeat; [ ] = remark or other dose. Unless noted, the call rests on the fitted dose curve; in most records, active means well fitted curve in the direction sought with a large enough effect; inconclusive means small, poorly fitted or top-dose-only effect, or another doubt; inactive means no such curve, though single readings can be large; an effect the other way counts as inactive or inconclusive.

What do the screens show for `O=C(Nc1ccccc1)c1ccc[n+](Cc2ccc([N+](=O)[O-])cc2)c1`?
S2 tox: inactive; ATXN2 expr inh: 2%; D3 ag: -25; HepG2 tox: 1%; D3 antag: -56*; TGFb inhibitor: 6%

How did O=C(O)c1ccc(N=Nc2c(O)ccc3ncccc23)cc1 do in these assays?
S2 tox: inactive; D3 ag: -8; HepG2 tox: -6%; D3 antag: -75*; TGFb inhibitor: -1%

What do the screens show for `FC(F)(F)c1cc(CCN2C(=S)NC[C@@H]2CC2CCCCC2)cc(C(F)(F)F)c1`?
S2 tox: 20µM*; ATXN2 expr inh: inconclusive; D3 ag: -25; HepG2 tox: -30%; D3 antag: -24; TGFb inhibitor: 14µM*

Results for C=C[C@H]1C(C(=O)OCC)=CC[C@@H](c2ccccc2)N1S(=O)(=O)c1ccc(C)cc1 ?
S2 tox: inactive; ATXN2 expr inh: -8%; D3 ag: -8; HepG2 tox: -34%; D3 antag: -2; TGFb inhibitor: -29%

Results for O=C(O)Cn1c(C(=O)Nc2nc(-c3ccccc3Cl)cs2)cc2ccccc21 ?
S2 tox: inactive; ATXN2 expr inh: 3%; D3 ag: 10

How did Cc1ccccc1OCC(=O)Nc1ccc2nc(SCC(=O)N3CCCC3)sc2c1 do in these assays?
D3 ag: 1; HepG2 tox: -29%; TGFb inhibitor: -1%

Results for COc1ccc2[nH]c3c(N4CCN(Cc5ccc6c(c5)OCO6)CC4)ncnc3c2c1 ?
S2 tox: inconclusive; ATXN2 expr inh: 28µM*; D3 ag: 0; HepG2 tox: -44%; D3 antag: 9; TGFb inhibitor: inconclusive

What do the screens show for `Cc1ccc(S(=O)(=O)N2CCCc3cc(NS(=O)(=O)c4cccc(Cl)c4)ccc32)cc1`?
S2 tox: inconclusive; ATXN2 expr inh: inconclusive; D3 ag: 8; HepG2 tox: -16%; TGFb inhibitor: 10µM*

Results for Cc1cc(C)cc(NC(=O)CSc2nncn3c2cc2occc23)c1 ?
D3 ag: -14; HepG2 tox: -11%; TGFb inhibitor: 1%

What do the screens show for `N#C/C(C(=O)Nc1ccc(Cl)cc1)=C(/S)Nc1ccccc1`?
S2 tox: inactive; ATXN2 expr inh: -23%; D3 ag: -15; HepG2 tox: 11µM*; D3 antag: -18; TGFb inhibitor: 11µM*

Results for O=C(C=Cc1cccc(S(=O)(=O)Nc2ccccc2)c1)NO ?
ATXN2 expr inh: 89%[116 µM]

How did CC(=O)OCCNc1cc(N2CCN(C)CC2)c2noc3c2c1C(=O)c1ccccc1-3 do in these assays?
S2 tox: inactive; ATXN2 expr inh: inconclusive; D3 ag: -23; HepG2 tox: -5%; D3 antag: -52*; TGFb inhibitor: 52%

Results for Cc1ccc(Cl)cc1NC(=O)C[n+]1ccc(Cc2ccc([N+](=O)[O-])cc2)cc1 ?
S2 tox: inactive; ATXN2 expr inh: -20%; D3 ag: -11; HepG2 tox: -20%; D3 antag: -13; TGFb inhibitor: -25%

Results for Cc1ncc2c(c1CNC(=O)c1cncs1)CCN(C(=O)c1ccsc1)C2 ?
S2 tox: inactive

Results for CC(=O)c1ccc(NC(=O)c2nc(-c3ccccc3)n(-c3ccc(Cl)cc3)n2)cc1 ?
S2 tox: inactive; ATXN2 expr inh: 5%; D3 ag: 4; HepG2 tox: -12%; TGFb inhibitor: -1%

What do the screens show for `COc1ccccc1CN1CCOc2ccc(CN3CCCCC3CO)cc2C1` (stereo unspecified)?
S2 tox: inactive

How did O=C(N/N=C/c1ccc(O)c(O)c1)C1CC1 do in these assays?
S2 tox: inactive; D3 ag: 5; HepG2 tox: -29%; D3 antag: -4; TGFb inhibitor: -10%

What do the screens show for `O=C(c1ccco1)[C@@H]1[C@@H]2C(=O)N(c3ccc(Br)cc3)C(=O)[C@@H]2C2c3ccccc3C=CN21` (stereo partly specified)?
S2 tox: inactive; ATXN2 expr inh: 8%; D3 ag: -9; HepG2 tox: -9%; D3 antag: -57*; TGFb inhibitor: 17%

Results for CC[C@H](C)C(C(=O)N1CCN(C(=O)OC(C)(C)C)CC1)n1cc(C(Cc2ccc(O)cc2)NC(=O)OC(C)(C)C)nn1 (stereo partly specified) ?
S2 tox: inactive; ATXN2 expr inh: -14%; D3 ag: 52*; HepG2 tox: -5%; D3 antag: 73; TGFb inhibitor: -14%

Results for CCCC(=O)NC(c1ccccc1)c1ccc2cccnc2c1O (stereo unspecified) ?
S2 tox: inactive; ATXN2 expr inh: 14µM*; D3 ag: 31*; HepG2 tox: -25%; D3 antag: inconclusive; TGFb inhibitor: inconclusive

Results for CCOc1ccc(-n2c(N)c(C(=O)NCc3ccco3)c3nc4ccccc4nc32)cc1 ?
S2 tox: inactive; ATXN2 expr inh: inconclusive; D3 ag: -13; HepG2 tox: -32%; D3 antag: -79*; TGFb inhibitor: -13%

How did Cc1ccc(CN2CCC(C3(c4ccccn4)NC(=O)N(CC4CCCO4)C3=O)CC2)cc1C (stereo unspecified) do in these assays?
S2 tox: inactive

What do the screens show for `CN(CCC#N)C(=O)COC(=O)c1nn(-c2ccccc2)c(=O)c2ccccc12`?
S2 tox: inactive; ATXN2 expr inh: 21%; D3 ag: -7; HepG2 tox: -1%; D3 antag: -58*; TGFb inhibitor: -3%

Results for Cc1ccc(NC(=O)CN2C(=O)COc3ccc(S(=O)(=O)NC4CCCC4)cc32)cc1Cl ?
S2 tox: inconclusive; ATXN2 expr inh: -22%; D3 ag: -9; HepG2 tox: -28%; TGFb inhibitor: inconclusive

Results for CN(C(=O)CSc1cn(CC(=O)N2CCCCC2)c2ccccc12)c1ccccc1 ?
D3 ag: 9; HepG2 tox: -18%; TGFb inhibitor: inconclusive
